In the library only some 1.8% were active in any assay of this set; here they are far more common.
IkB sig inh: suppresses IkB signaling in ABC-DLBCL reporter cells; 0.04% of 110,000 active; ABC-DLBCL IkBa-CBG/CBR dual luciferase ratio, 4 h; response scale: scaled: untreated 0%, proteasome inhibitor 100%; Potency, µM (doses to about 57.1 µM); active means well fitted curve in the direction sought with a large enough effect in the signal ratio, not every such curve was filed as active; inconclusive means small, poorly fitted or top-dose-only effect, or a change in a side signal; the % refers to the signal ratio;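 further: the direction sought is a rising ratio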
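In this assay, an IκBα–CBG68 fusion accumulates when IKK-driven degradation is blocked; native CBR normalizes for cell number. OCI-Ly3 cells were treated 4 h with compound and doxycycline, then green and red light read after Chroma-Glo addition.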
p53ts 32C tox: cytotoxicity in p53ts cells at permissive temperature; H1299-p53A138V at 32C, ATP luminescence viability, 24 h; 0.93% of 130,000 active; Potency, µM (doses to about 46.1 µM), usual class: cytotoxic; AID 924; further: nearly all actives have a fitted effect of over 55% in size
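Viability by ATPlite luminescence after 24 h compound treatment (up to 46 uM) at the permissive 32C. Cells are H1299 carrying p53 A138V. Scale runs from DMSO basal to 100 uM tamoxifen as full kill; AC50 from Hill fits.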
p53ts 39C kill: p53ts cell cytotoxicity, nonpermissive temperature; H1299-p53A138V viability at 39C, ATP luminescence, 24 h; Potency, µM (doses to about 46.1 µM), most hits filed as cytotoxic; 1.5% of 130,000 active; AID 902; further: nearly all actives have a fitted effect of over 55% in size
Imprint erasure: induces erasure of genomic imprints in mouse ES cells; Potency, µM (highest dose often 60.7 µM), actives largely listed as activators; 0.02% of 110,000 active; mouse ES Peg3-LacZ reporter, beta-gal luminescence, 40 h
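Each well holds 300 Peg3LacZ-Neo (maternal) female ES cells incubated 40 h at 37C, 5% CO2. LacZ is measured by BetaGlo luminescence, with AC50 and maximum efficacy derived from dose-response curves.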
Of the large screens only hits and unclear results are named; the others gave an inactive call. Unless noted, the call rests on the fitted dose curve; in most records, active means well fitted curve in the direction sought with a large enough effect; inconclusive means small, poorly fitted or top-dose-only effect, or another doubt; inactive means no such curve, though single readings can be large; an effect the other way counts as inactive or inconclusive.

CCOc1ccc2nc(NC(=O)Nc3cccs3)sc2c1	IkB sig inh inconclusive, p53ts 32C tox 16µM, p53ts 39C kill 10µM
Cc1cc(C)c2c(n1)nn1c(N3CCN(c4ccccn4)CC3)cc(C)nc21	none
CC(C)(C)c1ccc(C2Sc3ccccc3NC3=C2C(=O)c2ccccc23)cc1 (configuration not stated)	IkB sig inh inconclusive
Cc1cc(C(=O)Nc2ccc3c(c2)OCCO3)c(C)o1	p53ts 32C tox 16µM, p53ts 39C kill 13µM
Cc1ccccc1OC(=O)c1cc(-c2ccc3c(c2)OCCO3)on1	p53ts 32C tox inconclusive, p53ts 39C kill inconclusive
COc1cc(NC(=O)c2ccc3oc(=O)c(S(=O)(=O)c4ccccc4)cc3c2)cc(OC)c1	IkB sig inh inconclusive, p53ts 32C tox 16µM, p53ts 39C kill inconclusive
CCOc1ccc(-c2cc(CCCC(=O)Nc3cc(OC)ccc3OC)no2)cc1	IkB sig inh inconclusive
Cc1ccsc1C(=O)Nc1ccc2c(c1)OCCO2	p53ts 39C kill 14µM (no result: IkB sig inh, p53ts 32C tox, Imprint erasure)
Cn1c(-c2ccc3c(c2)OCO3)cnc1N	none
COc1ccc(C)cc1NC(=O)CN(C)S(=O)(=O)c1ccc2c(c1)c(=O)n(C)c(=O)n2C	none
CC(C)S(=O)(=O)c1oc(-c2ccc(F)cc2)nc1S(=O)(=O)c1ccccc1	IkB sig inh inconclusive, p53ts 32C tox 3.98µM, p53ts 39C kill 0.794µM
COc1ccc(OC)c(S(=O)(=O)Nc2cccc(-c3ccc(N4CCCCC4)nn3)c2)c1	p53ts 39C kill inconclusive
Cc1ccc(S(=O)(=O)N[C@@H](Cc2ccccc2)C(=O)CCl)cc1	IkB sig inh inconclusive, p53ts 32C tox 6.3µM, p53ts 39C kill 3.2µM
Cc1ccc(NC(=O)CCS(=O)(=O)c2ccc(Br)cc2)c(C)c1	none
CCOC(=O)CN1C(C(=O)c2ccccc2)=C(OC(=O)c2ccccc2)c2ccccc2S1(=O)=O	IkB sig inh inconclusive
Cc1cccc(N(CC(N)=O)C2SC(=O)N(c3ccccc3)C2=O)c1 (configuration not stated)	IkB sig inh inconclusive
O=C1NCCCC2c3cc(O)c4ccccc4c3OC12N1CCCCC1 (configuration not stated)	IkB sig inh inconclusive, p53ts 32C tox 6.3µM, p53ts 39C kill 7.9µM
CC1CCCN(S(=O)(=O)c2cc(C(=O)NCCc3ccccc3)n(C)c2)C1 (configuration not stated)	IkB sig inh inconclusive
COc1ccc(-c2nc(CS(=O)CC(=O)NCCc3ccc(Cl)cc3)c(C)o2)cc1OC (configuration not stated)	none
CCOc1cc(C2c3c(oc4cc(C)cc(C)c4c3=O)C(=O)N2CCO)ccc1O (configuration not stated)	none
Cc1sc2ncnc(NCC(c3ccco3)N(C)C)c2c1C (configuration not stated)	none
CCC(=O)Nc1ccc(NC(=O)c2ccccn2)cn1	IkB sig inh inconclusive, p53ts 32C tox inconclusive, p53ts 39C kill inconclusive
COCCNC(=O)c1nc2c(nnn2Cc2cc(C)ccc2C)c(=O)[nH]1	none (no result: IkB sig inh, Imprint erasure)
CCCCn1c(CCNC(=O)c2ccc(F)cc2)nc2ccccc21	none
Nn1c(-c2cccs2)nc2sc3c(c2c1=O)CCCC3	IkB sig inh inconclusive, p53ts 32C tox 10µM, p53ts 39C kill inconclusive
Cc1ccc(-n2c(C)cc(C(=O)CSc3nncs3)c2C)cc1	IkB sig inh inconclusive, p53ts 32C tox 13µM, p53ts 39C kill inconclusive
Cc1cc(NC(=O)c2ccc(S(=O)(=O)N(C)C)cc2)no1	none
Cc1ccc(CSc2nc3cccnc3n2Cc2ccc(C(=O)NCCc3cccs3)cc2)cc1	p53ts 32C tox 5.01µM (no result: IkB sig inh, p53ts 39C kill, Imprint erasure)
CCOC(=O)COc1ccc(-c2nnc(-c3ccccc3)o2)cc1	IkB sig inh inconclusive, p53ts 32C tox 10µM, p53ts 39C kill inconclusive
CC(=O)c1cc2c(cc1NC(=O)CN1CCN(c3ccc(F)cc3)CC1)OCO2	none
CCOc1ccc(-c2cccc(NS(=O)(=O)c3ccc(C)s3)c2)nn1	none
CC(C)c1ccc(NC(=O)c2ccc3oc(=O)c(S(=O)(=O)c4ccc(F)cc4)cc3c2)cc1	IkB sig inh inconclusive, p53ts 32C tox 10µM, p53ts 39C kill 2.5µM, Imprint erasure inconclusive
COc1cccc(CNC(=O)c2cc3c(=O)n(C)c4ccccc4c3n2C)c1	IkB sig inh inconclusive, p53ts 39C kill 10µM
Cc1ccc2oc(C(=O)Nc3ccc(S(=O)(=O)N4CCCCC4C)cc3)cc(=O)c2c1 (configuration not stated)	none
O=C1NCCCC2c3c(cc(Br)c(O)c3Br)OC12N1CCOCC1 (configuration not stated)	none
CCCCOc1ccccc1CC1C(=O)Nc2ccc(Br)cc21 (configuration not stated)	p53ts 32C tox inconclusive, p53ts 39C kill 13µM
Cc1cc(NC(=O)c2ccc(Cl)cc2)no1	p53ts 32C tox 7.9µM, p53ts 39C kill 7.9µM

Source: PubChem BioAssay (National Center for Advancing Translational Sciences (NCATS))
